Test [1] in a line: hESC survival regulators, cell-based (AID 493140; call rule not given here;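 further: cells exposed to compounds for four days before counting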). The settings on record: human embryonic stem cell survival screen; stronger effect = higher value.
Test [2] in a line: liver-stage malaria parasite growth inhibition, primary screen, cell-based, HepG2, luciferase luminescence, HepG2 viability (AID 624349; in the data active means parasite load remaining mostly below about 12%, no sharp cut-off; inactive means mostly above about 10%;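 further: 100% = mean of DMSO negative control wells on the same plate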). As to conditions: P. berghei liver stage in HepG2, luciferase luminescence, concentration not given here; parasite load remaining: stronger effect = lower value; viability: measured here: HepG2 viability without parasites.
The target in test [3] is 6-phosphogluconate dehydrogenase, decarboxylating (Homo sapiens) (UniProt P52209). The experiment in a line: 6PGD enzyme inhibitors, primary screen, biochemical, human, recombinant enzyme, NADPH absorbance (AID 1159550). The settings on record: recombinant 6PGD, NADPH absorbance 341 nm; at 10 µM; stronger effect = higher value.
Test [4] can be described thus: differential killing of epithelial or mesenchymal cells, primary screen, imaging, PC-3E GFP, TEM4-18 mCherry, co-culture (AID 1345086;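 active means compounds killing one labelled cell type while sparing the other, by normalised counts and ratio limits, not self-fluorescent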;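 on all read-outs here: cells exposed to compound for 72 h before imaging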;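 on red/green cell ratio (normalised): normalised mesenchymal count divided by normalised epithelial count so high means epithelial killing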). The settings on record: imaging cell counts, at 1 µM; for red/green cell ratio (normalised): actives lie on both sides.
Test [5] concerns Aerobactin synthetase IucA (Klebsiella pneumoniae hvKP1). The experiment in a line: Biochemical IucA enzyme inhibition primary screen of the Spectrum library (AID 1346200; call rule not given here;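 further: 100% = wells without compound and 0% = wells lacking enzyme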). As to conditions: malachite green pyrophosphate, A620, at 8 µM, stronger effect = lower value.
In test [6] the test system is Aerobactin synthetase IucA (Klebsiella pneumoniae, hypervirulent). The experiment in a line: IucA enzyme inhibition, biochemical, LOPAC library, absorbance readout (AID 1346212; call rule not given here;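 further: 100% = no compound wells and 0% = no enzyme wells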). The settings on record: IucA enzyme assay, absorbance (OD) readout; stronger effect = lower value;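 tested at 8 µM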.
Test [7] in a line: sensitizers of A549 cells to miR-34 induction, primary screen, imaging, A549 dox-inducible miR-34, nuclei and caspase counts (AID 1347080;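 active means compounds whose cell count with miR-34 switched on is under 0.7 times the count with it off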). As to conditions: A549 miR-34 inducible, Hoechst nuclei count, 48 h.
Test [8] deals with Mitogen-activated protein kinase 7 (Homo sapiens) (UniProt Q13164). The experiment in a line: ERK5 transactivation activators in reporter cells, primary screen, cell-based, HTS (AID 1508626;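 active means luciferase signal above three times the same-plate solvent-only control wells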;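 further: luciferase driven by Gal4-ERK5 fusion binding five Gal4 sites before minimal TATA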). The settings on record: HeLa Gal4-ERK5 transactivation, 18 h, at 5 µM, stronger effect = higher value.
A short description of test [9]: viability rescue of complex I mutant cybrids, primary screen, cell-based, galactose medium, ATP luminescence (AID 1645843;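 active means z-score of at least 1.8 in each of two replicates, scored against plate mean and spread of sample wells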;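 further: positive z means more ATP and so rescue of galactose-driven cybrid death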). The settings on record: complex I mutant cybrid cells, 72 h, stronger effect = higher value.
The target of test [10] is NAD(+) hydrolase SARM1 (Homo sapiens) (UniProt Q6SZW1). The experiment in a line: SARM1 TIR NADase inhibitors, cell lysate, NAD-Glo luminescence (AID 1508614;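 active means compound whose remaining NAD level is above about 45 nM, limit read from the data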). As to conditions: SAM-TIR HEK293T lysate NADase, at 1 µM, stronger effect = higher value.
Test [11] is described as follows: survival rescue of mitochondrial mutant cells in low glucose, primary screen, MELAS cybrids, Rieske KO mouse fibroblasts, CellTiter-Glo (AID 1508586;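 active means mean z-score across replicates of 1.96 or higher in either the MELAS or the Rieske mutant cell line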;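 further: z relative to plate mean and SD of compound and empty wells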). In general terms: In ATP-based viability assays light output follows the ATP content of the culture.
Setting [12] is: measured here: epithelial PC-3E GFP cell survival.
Where [13] appears, read: measured here: mesenchymal TEM4-18 mCherry cell survival.
Setting [14] is: stronger effect = lower value, cell number ratio, induced over uninduced.
The mark [15] stands for this setting: measured here: relative caspase fold change +Dox/-Dox.
Where [16] appears, read: measured here: total cells with miR-34 induction, stronger effect = lower value.
The mark [17] stands for this setting: measured here: total cells without miR-34 induction.

“And” between values parts separate entries of the source, which are not always exact repeats. Identical values can stand only once. The source made the active and inactive calls.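 How the source made its calls, unless noted: active means at least 20% inhibition of 6-phosphogluconate dehydrogenase activity; inactive means the rest.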

Sequence of NAD(+) hydrolase SARM1 (Homo sapiens) (Q6SZW1 whole entry, looked up): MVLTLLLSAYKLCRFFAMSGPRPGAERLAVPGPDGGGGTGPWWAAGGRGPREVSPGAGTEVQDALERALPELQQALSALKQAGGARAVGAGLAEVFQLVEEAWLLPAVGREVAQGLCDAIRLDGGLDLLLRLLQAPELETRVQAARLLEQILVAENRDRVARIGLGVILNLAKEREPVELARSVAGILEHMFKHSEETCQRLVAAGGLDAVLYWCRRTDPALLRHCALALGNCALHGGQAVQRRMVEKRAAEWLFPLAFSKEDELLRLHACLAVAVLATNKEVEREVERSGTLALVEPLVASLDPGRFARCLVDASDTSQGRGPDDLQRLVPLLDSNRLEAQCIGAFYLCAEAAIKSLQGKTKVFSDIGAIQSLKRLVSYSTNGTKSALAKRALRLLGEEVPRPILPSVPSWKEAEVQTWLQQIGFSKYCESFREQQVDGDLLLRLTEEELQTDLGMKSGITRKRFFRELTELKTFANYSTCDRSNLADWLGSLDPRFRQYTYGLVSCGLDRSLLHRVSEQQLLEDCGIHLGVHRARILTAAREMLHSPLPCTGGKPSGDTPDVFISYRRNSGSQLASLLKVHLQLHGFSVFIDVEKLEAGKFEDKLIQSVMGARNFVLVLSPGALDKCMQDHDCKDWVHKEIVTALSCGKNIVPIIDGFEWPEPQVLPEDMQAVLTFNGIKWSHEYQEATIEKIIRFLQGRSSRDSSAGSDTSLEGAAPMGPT
Sequence of 6-phosphogluconate dehydrogenase, decarboxylating (Homo sapiens) (P52209 whole entry, looked up): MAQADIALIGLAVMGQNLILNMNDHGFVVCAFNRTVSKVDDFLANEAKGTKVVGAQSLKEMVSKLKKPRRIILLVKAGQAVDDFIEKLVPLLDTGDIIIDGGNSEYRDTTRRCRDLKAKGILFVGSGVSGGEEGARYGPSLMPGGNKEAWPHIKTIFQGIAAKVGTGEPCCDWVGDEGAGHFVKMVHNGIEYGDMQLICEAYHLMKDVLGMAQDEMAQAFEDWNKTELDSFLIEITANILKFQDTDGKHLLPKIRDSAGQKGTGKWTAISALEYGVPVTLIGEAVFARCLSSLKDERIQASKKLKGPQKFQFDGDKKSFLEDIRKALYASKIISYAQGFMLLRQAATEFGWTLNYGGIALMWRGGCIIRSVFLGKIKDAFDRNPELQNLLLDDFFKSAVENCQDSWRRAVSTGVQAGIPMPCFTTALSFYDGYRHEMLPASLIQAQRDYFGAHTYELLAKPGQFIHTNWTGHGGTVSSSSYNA
Sequence of Mitogen-activated protein kinase 7 (Homo sapiens) (Q13164 whole entry, looked up, the tested form may be a part): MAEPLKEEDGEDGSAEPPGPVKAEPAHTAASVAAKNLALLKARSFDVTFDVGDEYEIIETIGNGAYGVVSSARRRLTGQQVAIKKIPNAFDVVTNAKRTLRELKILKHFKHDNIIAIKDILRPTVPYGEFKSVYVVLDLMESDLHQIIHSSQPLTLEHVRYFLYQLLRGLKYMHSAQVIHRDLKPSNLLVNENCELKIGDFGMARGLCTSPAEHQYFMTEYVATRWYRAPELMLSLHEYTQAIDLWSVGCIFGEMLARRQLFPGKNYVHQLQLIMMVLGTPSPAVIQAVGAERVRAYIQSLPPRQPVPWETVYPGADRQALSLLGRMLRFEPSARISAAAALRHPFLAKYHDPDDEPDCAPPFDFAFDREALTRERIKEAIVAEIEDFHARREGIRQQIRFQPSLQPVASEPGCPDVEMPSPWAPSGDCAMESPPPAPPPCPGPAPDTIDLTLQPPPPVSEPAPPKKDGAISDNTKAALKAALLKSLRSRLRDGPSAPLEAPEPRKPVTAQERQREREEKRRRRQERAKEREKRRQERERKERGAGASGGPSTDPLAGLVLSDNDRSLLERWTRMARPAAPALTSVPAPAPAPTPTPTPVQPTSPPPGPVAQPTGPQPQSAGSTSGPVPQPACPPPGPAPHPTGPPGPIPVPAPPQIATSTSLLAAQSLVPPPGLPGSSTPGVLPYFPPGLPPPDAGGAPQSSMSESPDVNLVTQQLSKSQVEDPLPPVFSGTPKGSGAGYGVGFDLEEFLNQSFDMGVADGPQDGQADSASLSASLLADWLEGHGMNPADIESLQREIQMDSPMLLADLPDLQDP

One may read the viability as a read-out of living cells in per cent, often relative to untreated cells. For orientation: inhibition means the drop in the measured response relative to a control, in per cent. As a reminder, the remaining activity is the signal under treatment as a percentage of the control signal. For `Cc1nccc2c1[nH]c1ccccc12`, the survival in test [1] was 12.2 (inactive). In addition, the parasite load remaining in test [2] is 94.4% (inactive) and 63.5% (inactive). The viability in test [2] was 116% and 79%. Also, the inhibition in [3] is -8.63% (inactive). In [4], the red/green cell ratio (normalised) was 0.96 (inactive). Also, the normalised cell number in test [4] (setting [12]) was found to be 0.91; in test [4] (setting [13]), 0.87. In addition, in test [5], the activity remaining was 102% (inactive). Also, in [6], the remaining activity is 99.4% (inactive). The fold change in test [7] (stronger effect = lower value) is 0.91 (inactive) and 0.859 (inactive); in [7] (setting [14]) it was 0.856 (inactive); in [7] (setting [15]) it was 1.74 and 1.56 and 1.32. Besides, the cell count in test [7] (setting [16]) is 8890 and 7490 and 7920; in test [7] (setting [17]), 9780 and 8760 and 9220. The luciferase signal in test [8] was 132 AU (inactive). In addition, the z-score in [9] is -0.38 (inactive) and -0.595 (inactive).

Turning to `CC(=O)OC1CC2(C)C(c3ccoc3)CC3OC32C2(C)C(=O)C(O)=C3C(C)(C)C(=O)C=CC3(C)C12` (centres undefined), the inhibition in [3] is 9.52% (inactive).

Regarding `COc1ccc2[nH]cc(CCN)c2c1`, the parasite load remaining in test [2] is 58.9% (inactive). Further, the viability in test [2] stood at 68.9%. Moreover, in test [3], the inhibition is 0.367% (inactive). Further, the red/green cell ratio (normalised) in test [4] was 0.84 (inactive). The normalised cell number in test [4] (setting [12]) worked out at 1.18; in test [4] (setting [13]), 0.99. For the same molecule, in test [5], the activity remaining is 83.6% (inactive). The remaining activity in [6] is 109% (inactive). Also, the fold change was 1.03 (inactive) and 0.901 (inactive) in test [7] (stronger effect = lower value); 1.64 and 1.2 in [7] (setting [15]). Moreover, the cell count in [7] (setting [16]) was 10600 and 8900; in test [7] (setting [17]), 10300 and 9880. The z-score in test [9] was 0.225 (inactive) and 0.515 (inactive).

Turning to `CC(=O)OC1CC(OC2C(O)CC(OC3C(O)CC(OC4CCC5(C)C(CCC6C5CC(O)C5(C)C(C7=CC(=O)OC7)CCC65O)C4)OC3C)OC2C)OC(C)C1OC1OC(CO)C(O)C(O)C1O` (centres undefined), the inhibition in [3] was 7.01% (inactive).

On to `C=C[C@H]1CN2CCC1C[C@H]2[C@H](OC(=O)OCC)c1ccnc2ccc(OC)cc12` (some centres undefined), for which, in test [3], the inhibition is 4.32% (inactive).

For `c1ccc2c3c([nH]c2c1)CNCC3`, in [2], the parasite load remaining was 59.9% (inactive). The viability in test [2] amounted to 85.2%. For the same molecule, in test [3], the inhibition was -0.853% (inactive). In addition, the fold change is 0.984 (inactive) in [7] (stronger effect = lower value) and 1.28 in test [7] (setting [15]). Moreover, the figures for the cell count in test [7] (setting [16]) and in test [7] (setting [17]) were 7470 and 7600, respectively. Besides, in test [9], the z-score was -0.425 (inactive).

For the molecule `COP(=O)(OC)OC(Br)C(Cl)(Cl)Br` (centres undefined), in test [3], the inhibition is -10.9% (inactive).

Take `CC(=O)OC1CCC2(C)C(=CCC3C4CCC(=O)C4(C)CCC32)C1` (centres undefined): the inhibition in [3] is 2.3% (inactive).

On to `C=C[C@H]1CN2CC[C@H]1C[C@@H]2[C@@H](O)c1ccnc2ccccc12`, for which the parasite load remaining in test [2] was 63% (inactive). Besides, in [2], the viability worked out at 116%. Also, the inhibition in test [3] was -5.19% (inactive). For the same molecule, the fold change in [7] (setting [14]) is 0.868 (inactive); in [7] (setting [15]) it was 1.48. Also, the cell count in test [7] (setting [16]) worked out at 8930; in test [7] (setting [17]), 10300. The remaining NAD in [10] was 10 nM (inactive). Moreover, the luciferase signal in test [8] is 40 AU (inactive).

Regarding `CCc1cccc(CC)c1N(COC)C(=O)CCl`, the inhibition in test [3] is -1.98% (inactive).

Consider `Cn1c(=O)c2c(ncn2CCCl)n(C)c1=O`, for which the inhibition in test [3] was -2.23% (inactive).

`C=CCN1CC[C@]23c4c5ccc(O)c4O[C@H]2C(=O)CC[C@@]3(O)[C@H]1C5`: the survival in test [1] was 31.3 (inactive). Further, the inhibition in [3] is -2.77% (inactive). For the same molecule, the remaining activity in [6] was 107% (inactive). Besides, the z-score was 0.056 (inactive) and 0.0574 (inactive) in [11] (MELAS cybrid survival, CellTiter-Glo 48 h, stronger effect = higher value); -0.112 and -0.417 in test [11] (Rieske KO mouse fibroblast survival, CellTiter-Glo 72 h); 0.98 (inactive) and -0.48 (inactive) and 0.575 (inactive) in [9]. Also, the remaining NAD in [10] was 10 nM (inactive). Besides, the luciferase signal in test [8] is 32 AU (inactive).

Regarding `C=C[C@H]1CN2CC[C@H]1C[C@H]2[C@H](O)c1ccnc2ccccc12`, the parasite load remaining in test [2] was 56.2% (inactive) and 85.6% (inactive) and 31.1% (inactive). For the same molecule, the viability in test [2] was 103% and 68.9% and 98.9%. The inhibition in [3] was 5.53% (inactive). Further, the red/green cell ratio (normalised) in test [4] was 1.04 (inactive). For the same molecule, the normalised cell number came to 1.08 in test [4] (setting [12]) and 1.12 in test [4] (setting [13]). For the same molecule, the activity remaining in test [5] was 97.1% (inactive). Also, the fold change was 0.86 (inactive) and 0.872 (inactive) in test [7] (stronger effect = lower value); 1.26 and 3.36 in test [7] (setting [15]). Also, the cell count in test [7] (setting [16]) is 9250 and 11500; in test [7] (setting [17]), 10800 and 13200. Besides, the remaining NAD in [10] was 10 nM (inactive). Further, in [8], the luciferase signal was 48 AU (inactive).
